Screening results as filed in PubChem.
Pf apPOL block – Pf-apPOL DNA polymerase inhibition. AID 1794808. Recombinant Pf-apPOL, molecular beacon fluorescence, 1.5 h. inhibition, % at 10 µM. actives 0.25% (n = 210,000)
mHTT CaM bind – mHTT-calmodulin interaction abrogation; P42858; AlphaScreen His-mHTT/GST-CaM binding, luminescence; inhibition, % at 15 µM; actives 3.6% (n = 190,000); AID 1671202;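 also: 0% = both proteins with DMSO and 100% = one protein alone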
Active calls of the source: *; ! = repeats disagree. Many of the other results were omitted from the sample, so hits are more common in it than they were. Rule as the data show it: active = inhibition above about 50%; inactive = the rest.

CCCSc1nnc2c(n1)OC(c1ccco1)Nc1ccc(Br)cc1-2 (centres undefined) was read as Pf apPOL block -7.3 and mHTT CaM bind 53.0*.
`Cn1nc(C(=O)NCc2ccccc2)c2c1CCN(C(=O)C1CCC1)C2` gave Pf apPOL block -8.6 and mHTT CaM bind 36.3.
Screening CC1CCN(C(=O)c2cc3c(s2)CCC(C(=O)NCc2cccnc2)C3)CC1 (centres undefined) returned Pf apPOL block -6.1 and mHTT CaM bind 10.0.
Screening O=C(NCCSc1c[nH]c2ccccc12)c1ccc(Cl)cc1 returned Pf apPOL block -2.7 and mHTT CaM bind 8.0.
For COc1ccccc1Nc1c([N+](=O)[O-])c(=O)oc2ccccc12 the results were Pf apPOL block 1.6 and mHTT CaM bind 10.0.
Screening O=C1C(=Cc2cc(Cl)cc3c2OCOC3)Oc2c1ccc(O)c2CN1CCOCC1 returned Pf apPOL block 3.9 and mHTT CaM bind 8.9.
`CC(=O)Oc1c[nH]c2ccccc12` gave Pf apPOL block -3.8 and mHTT CaM bind -5.6.
`COc1cc(OC)c2c(-c3ccccc3)cc(=O)oc2c1C(CC(=O)N1CCCC1)c1ccc2c(c1)OCO2` (centres undefined) gave Pf apPOL block 1.1 and mHTT CaM bind 68.9*.
Cn1cccc1C(=O)NCc1nnc2n1CCCC2 was read as Pf apPOL block -1.7 and mHTT CaM bind 1.9.
Screening Cc1ccc(OCCn2ccnc2)c(Br)c1 returned Pf apPOL block -2.7 and mHTT CaM bind 4.2.
For COCCn1cc2c3c(cccc31)CN(C(=O)c1ccccc1Br)CC2 the results were Pf apPOL block -6.7 and mHTT CaM bind 68.7*.
COc1ccc(S(=O)(=O)Nc2nc3ccc(S(C)(=O)=O)cc3s2)cc1 was read as mHTT CaM bind 0.6.
`CCCCc1c(C)c(C#N)c2nc3ccccc3n2c1NCCN1CCOCC1` gave Pf apPOL block 2.4 and mHTT CaM bind -8.0.
O=C1CC(c2ccccc2)CC2=C1C(c1ccc(Cl)cc1)C1=C(N2)c2ccccc2C1=O (centres undefined) was read as Pf apPOL block -0.9 and mHTT CaM bind 48.2.
For COc1ccc(-c2nnc(N3CCC(C(=O)NC(C)c4cccnc4)CC3)o2)cc1 (centres undefined) the results were Pf apPOL block -1.9 and mHTT CaM bind 4.7.
Screening O=S(=O)(C1CC1)N1CCC(c2cc(-c3ccc(F)cc3)n[nH]2)CC1 returned Pf apPOL block -9.5 and mHTT CaM bind -2.5.
For Cc1ccc(-c2c(C#N)c(SCC(=O)c3ccc(O)c(O)c3)nc3c2CCCC3)o1 the results were Pf apPOL block -1.1 and mHTT CaM bind 69.0*.
Screening CC(C)c1cc(C2CCCN2Cc2cc(F)cc(F)c2)on1 (centres undefined) returned Pf apPOL block 1.6 and mHTT CaM bind -19.4.
Screening O=S(=O)(c1cccn2cnnc12)N(Cc1cccc(F)c1)c1ccc(F)c(F)c1 returned Pf apPOL block -3.6 and mHTT CaM bind 41.4.
Screening C=CS(=O)(=O)c1sc(Cl)c(N2CCOCC2)c1[N+](=O)[O-] returned Pf apPOL block -2.7 and mHTT CaM bind 60.0*.
COc1ccc2[nH]cc(CCN3CC(C(=O)Nc4nnc(C(C)(C)C)s4)CC3=O)c2c1 (centres undefined) was read as Pf apPOL block -2.3 and mHTT CaM bind 14.3.
Screening Cc1cc(C)n(-c2ccc(=O)n(CCNS(=O)(=O)c3ccc4c(c3)OCCO4)n2)n1 returned Pf apPOL block -10.8 and mHTT CaM bind -4.8.
COc1ccc(CNCc2ccc(C)cc2C)c(OC)c1 was read as Pf apPOL block -1.7 and mHTT CaM bind -2.5.
`COc1cc(CN2CCN(C/C=C/c3ccccc3)CC2)c([N+](=O)[O-])cc1OC` gave Pf apPOL block -8.6 and mHTT CaM bind 82.4*.
`COc1cc(C2CC(=O)Oc3ccc(C(C)(C)C)cc32)cc(OC)c1OC` (centres undefined) gave Pf apPOL block -1.0 and mHTT CaM bind 29.8.
Screening O=C(c1cccc([N+](=O)[O-])c1)N1N=C(C2CCCCC2)CC1(O)C(F)(F)F (centres undefined) returned Pf apPOL block -2.4 and mHTT CaM bind 15.0.
Screening Cn1nc(C(=O)NCc2ccc(F)cc2)c2c1CCN(C(=O)C1CCCC1)C2 returned Pf apPOL block -2.5 and mHTT CaM bind 77.2*.
CCOc1ccccc1C(=O)N1CCc2c(c(C(=O)NCc3cccc(C)c3)nn2C)C1 was read as Pf apPOL block -11.3 and mHTT CaM bind 42.5.
`COc1ccc(-c2cc(-c3cc(OC)ccc3O)[nH]n2)cc1` gave Pf apPOL block -3.2 and mHTT CaM bind 72.0*.
C=CCNC(=O)CN(c1ccccc1F)S(C)(=O)=O was read as Pf apPOL block -5.8 and mHTT CaM bind -0.2.
For CC(=O)C1=C(C)NC(SCC(N)=O)=C(C#N)C1c1cccc([N+](=O)[O-])c1 (centres undefined) the results were Pf apPOL block -2.9 and mHTT CaM bind 0.0.
Oc1ccccc1C1OC2CCCCC2C2=CCCCC21 (centres undefined) was read as Pf apPOL block -6.7 and mHTT CaM bind -8.4.
CCCN1CC=C2C(C#N)=C(N)C(C#N)(C#N)C(c3ccccc3F)C2C1 (centres undefined) was read as Pf apPOL block -3.5 and mHTT CaM bind 16.0.
Screening Cc1cc(=O)[nH]c(-n2nc(-c3ccccc3)cc2NC(=O)CCSc2ccccc2)n1 returned Pf apPOL block -9.5 and mHTT CaM bind -12.9.
Screening Cc1cc2n(n1)CCCN2C(=O)CCC(=O)N1CCN(C(=O)c2ccco2)CC1 returned Pf apPOL block -1.3 and mHTT CaM bind -5.1.
For Cn1c(=O)c2[nH]c(-c3ccc(Br)cc3)c(O)c2n(C)c1=O the results were Pf apPOL block -1.2 and mHTT CaM bind 14.0.
Screening COc1ccc(-c2coc3c4c(ccc3c2=O)OCN(Cc2ccccc2)C4)cc1OC returned Pf apPOL block -13.1 and mHTT CaM bind -1.4.
Screening CCCN=Cc1c(CCC)[nH]n(-c2nc3ccccc3s2)c1=O returned Pf apPOL block -6.6 and mHTT CaM bind 3.0.
`Cc1ccc(N2CCC(NC(=O)C(C)C)C2=O)cc1C` (centres undefined) gave Pf apPOL block -0.8 and mHTT CaM bind -12.0.
`O=C1CN(C(=O)c2ccccc2C(F)(F)F)C(c2ccccc2)c2cc(Cl)ccc2N1` (centres undefined) gave Pf apPOL block -2.9 and mHTT CaM bind 38.0.
`CC(C)CC1C(=O)N(Cc2cn(CCC3OCCCO3)nn2)CCS(=O)(=O)N1Cc1ccc(-c2cccc(N(C)C)c2)cc1` (centres undefined) gave Pf apPOL block -2.1 and mHTT CaM bind 69.3*.
Screening Cc1oc2cc3oc(=O)c4c(c3cc2c1-c1ccccc1)CCC4 returned Pf apPOL block 14.0 and mHTT CaM bind -9.0.
`Cc1ccc2c(c1)sc1nc(-c3ccccc3)cn12` gave Pf apPOL block -8.0 and mHTT CaM bind -20.7.
`Nc1ccc2nc(-c3ccc(Oc4ccc(-c5nc6ccc(N)cc6[nH]5)cc4)cc3)[nH]c2c1` gave Pf apPOL block 0.2 and mHTT CaM bind 65.0*.
Screening COc1ccc(C(=O)N2CCC3(CC2)NC(=O)N(Cc2cc(C)ccc2C)C3=O)cc1F returned Pf apPOL block 1.1 and mHTT CaM bind 29.9.
COC(=O)NN=C(C)c1ccc(-c2ccccc2)cc1 was read as Pf apPOL block 6.0.
For Clc1ccccc1C=Nc1c(-c2ccco2)nc2ccccn12 the results were Pf apPOL block 3.0 and mHTT CaM bind 79.0*.
For COc1ccc(CC(=O)Nc2sc3c(c2C(N)=O)CCCCCC3)cc1OC the results were Pf apPOL block -1.4 and mHTT CaM bind 5.5.
For O=C1CCC[C@@H]2C=C[C@H](c3ccc(Br)cc3)[C@H]3CCN1[C@@H]32 the results were Pf apPOL block -33.3 and mHTT CaM bind 52.0*.
For c1ccc(CN2CCCC(c3nc(-c4cccnc4)n[nH]3)C2)nc1 (centres undefined) the results were Pf apPOL block -23.4 and mHTT CaM bind 99.4*.
Screening CCN1C(=O)Cc2cc(C(=O)N3CCN(c4ccccc4Cl)CC3)ccc21 returned Pf apPOL block -6.4 and mHTT CaM bind 27.3.
